The text below walks through data of PubChem BioAssay (NCATS).

Results filed as inconclusive are left out. A call without a number means that no potency is given here. Calls of active or inactive are those of the source. The call rests on the fitted dose curve; tested in HEK293 reporter line.
Further: nearly all actives have a fitted effect of over 80% in size.
Potency means the concentration at half of the fitted maximal effect.

The first assay in a line: qHTS for Inhibitors of the Functional Ribonucleoprotein Complex (vRNP) of Lassa (LASV) Arenavirus: Viability assay - alamar blue signal for LASV Primary Screen (AID 1347083). The following applies: cell viability, alamar blue fluorescence (LASV minigenome counter-screen); series mostly up to 57.5 µM.
In the case of `CC/C=C(\C(=O)N[C@@H]1C(=O)N2C(C(=O)OCOC(=O)C(C)(C)C)=C(COC(N)=O)CS[C@H]12)c1csc(N)n1`, the Potency result is “inactive”.
On the same count and under the same terms, with `COC(=O)C(c1ccccc1Cl)N1CCc2sccc2C1` (stereo unspecified) the entry was “inactive”; with `Cc1cc2c(s1)Nc1ccccc1N=C2N1CCN(C)CC1`, “inactive”; with `CC(C)NC[C@@H](O)COc1ccc(CC(N)=O)cc1`, “inactive”.
On the same count and under the same terms, with `COC(=O)N[C@H](C(=O)N[C@@H](Cc1ccccc1)[C@@H](O)CN(Cc1ccc(-c2ccccn2)cc1)NC(=O)[C@@H](NC(=O)OC)C(C)(C)C)C(C)(C)C` the entry was “inactive”; with `CN1CCC[C@@H]1Cc1c[nH]c2ccc(CCS(=O)(=O)c3ccccc3)cc12`, “inactive”.
As for `COc1cc(NC(C)CCCN)c2ncccc2c1` (stereo unspecified), the Potency result is “inactive”.
As to `O[C@@H](CNC[C@H](O)[C@H]1CCc2cc(F)ccc2O1)[C@@H]1CCc2cc(F)ccc2O1`, the Potency entry was “inactive”.
Same read-out and setting: next, `CCC1C(=O)OCC1Cc1cncn1C` (stereo unspecified): “inactive”.
Still for that read-out and setting: with `CC(C)[N+](C)(CCOC(=O)C1c2ccccc2Oc2ccccc21)C(C)C` the entry was “inactive”.
As to `OC(Cn1cncn1)(Cn1cncn1)c1ccc(F)cc1F`, the Potency result is “inactive”.
On the same count and under the same terms, next, `C[C@]12CC[C@@H]3c4ccc(O)cc4C[C@@H](CCCCCCCCCS(=O)CCCC(F)(F)C(F)(F)F)[C@H]3[C@@H]1CC[C@@H]2O` (stereo partly specified): “inactive”; `NC(=O)C(c1ccccc1)(c1ccccc1)[C@@H]1CCN(CCc2ccc3c(c2)CCO3)C1`: “inactive”.
The same measure, in the same setting: next, `Cc1ccc(-n2[nH]c(C)c(N=Nc3cccc(-c4cccc(C(=O)O)c4)c3O)c2=O)cc1C`: “inactive”; `CN(C)CCC=C1c2ccccc2C=Cc2ccccc21`: “inactive”.
On the same count and under the same terms, next, `CN(C)c1cc(NC(=O)CNC(C)(C)C)c(O)c2c1C[C@@H]1C[C@H]3[C@H](N(C)C)C(=O)C(C(N)=O)=C(O)[C@@]3(O)C(=O)C1=C2O`: “inactive”.
Turning to `C=C(CC)C(=O)c1ccc(OCC(=O)O)c(Cl)c1Cl`, the Potency result is “inactive”.
On the same count and under the same terms, with `N=c1nc(N2CCCCC2)cc(N)n1O` the entry was “inactive”; with `Fc1ccc([C@@H]2CCNC[C@H]2COc2ccc3c(c2)OCO3)cc1`, “inactive”; with `COc1ccc(OC)c(C(O)CNC(=O)CN)c1` (stereo unspecified), “inactive”.
Same read-out and setting: next, `CC(C)NCC(O)COc1ccc(CCOCC2CC2)cc1` (stereo unspecified): “inactive”; `Cc1ccsc1C(=CCCN1CCC[C@@H](C(=O)O)C1)c1sccc1C`: “inactive”.
The same measure, in the same setting: next, `Cc1nc2n(c(=O)c1CCN1CCC(c3noc4cc(F)ccc34)CC1)CCC[C@H]2O`: “inactive”; `COc1cc(C(C)=O)ccc1OCCCN1CCC(c2noc3cc(F)ccc23)CC1`: “inactive”; `O=C(O)COCCN1CCN(C(c2ccccc2)c2ccc(Cl)cc2)CC1` (stereo unspecified): “inactive”.
As to `CN1CCC(=C2c3ccccc3C=Cc3ccccc32)CC1`, the Potency result is “inactive”.
For the compound `CN1C(=O)CC(C)(c2ccccc2)C1=O` (stereo unspecified), the Potency entry was “inactive”.
Same read-out and setting: next, `N[C@@H](C(=O)N[C@@H]1C(=O)N2C(C(=O)O)=C(Cl)CS[C@H]12)c1ccccc1`: “inactive”; `CS(=O)(=O)CCNCc1ccc(-c2ccc3ncnc(Nc4ccc(OCc5cccc(F)c5)c(Cl)c4)c3c2)o1`: 432 nM (active).
The same measure, in the same setting: with `CCCNC(=O)NS(=O)(=O)c1ccc(Cl)cc1` the entry was “inactive”.
Same read-out and setting: with `CNCCC(Oc1ccc(C(F)(F)F)cc1)c1ccccc1` (stereo unspecified) the entry was “inactive”.
Regarding `COc1ccccc1Oc1c(NS(=O)(=O)c2ccc(C(C)(C)C)cc2)nc(-c2ncccn2)nc1OCCO`, the Potency result is “inactive”.
For the compound `C[C@@H](NCCCc1cccc(C(F)(F)F)c1)c1cccc2ccccc12`, the Potency entry is “inactive”.
Regarding `O=C1NC(c2ccccc2)(c2ccccc2)C(=O)N1COP(=O)(O)O`, the Potency entry was “inactive”.
Still for that read-out and setting: with `CCCc1nc2c(C)cc(-c3nc4ccccc4n3C)cc2n1Cc1ccc(-c2ccccc2C(=O)O)cc1` the entry was “inactive”; with `CC1=NS(=O)(=O)c2cc(Cl)ccc2N1`, “inactive”.
Still for that read-out and setting: with `O=C1[C@H](CC[C@H](O)c2ccc(F)cc2)[C@@H](c2ccc(O)cc2)N1c1ccc(F)cc1` the entry was “inactive”; with `CCN(CC)CCNC(=O)c1cc(Cl)c(N)cc1OC`, “inactive”.

The next assay is described as follows: qHTS for Inhibitors of the Functional Ribonucleoprotein Complex (vRNP) of Lymphocytic Choriomeningitis Arenaviruses (LCMV): Viability assay - alamar blue signal for LCMV Primary Screen (AID 1347085). To be noted: alamar blue viability counter-screen, LCMV vRNP screen cells; series mostly up to 57.5 µM.
As to `CC/C=C(\C(=O)N[C@@H]1C(=O)N2C(C(=O)OCOC(=O)C(C)(C)C)=C(COC(N)=O)CS[C@H]12)c1csc(N)n1`, the Potency result is “inactive”.
Still for that read-out and setting: next, `COC(=O)C(c1ccccc1Cl)N1CCc2sccc2C1` (stereo unspecified): “inactive”.
For the compound `Cc1cc2c(s1)Nc1ccccc1N=C2N1CCN(C)CC1`, the Potency result is “inactive”.
Same read-out and setting: with `CC(C)NC[C@@H](O)COc1ccc(CC(N)=O)cc1` the entry was “inactive”.
For the compound `COC(=O)N[C@H](C(=O)N[C@@H](Cc1ccccc1)[C@@H](O)CN(Cc1ccc(-c2ccccn2)cc1)NC(=O)[C@@H](NC(=O)OC)C(C)(C)C)C(C)(C)C`, the Potency entry is “inactive”.
Same read-out and setting: next, `CN1CCC[C@@H]1Cc1c[nH]c2ccc(CCS(=O)(=O)c3ccccc3)cc12`: “inactive”; `COc1cc(NC(C)CCCN)c2ncccc2c1` (stereo unspecified): “inactive”; `O[C@@H](CNC[C@H](O)[C@H]1CCc2cc(F)ccc2O1)[C@@H]1CCc2cc(F)ccc2O1`: “inactive”.
On the same count and under the same terms, with `CCC1C(=O)OCC1Cc1cncn1C` (stereo unspecified) the entry was “inactive”; with `CC(C)[N+](C)(CCOC(=O)C1c2ccccc2Oc2ccccc21)C(C)C`, “inactive”; with `OC(Cn1cncn1)(Cn1cncn1)c1ccc(F)cc1F`, “inactive”.
Still for that read-out and setting: with `C[C@]12CC[C@@H]3c4ccc(O)cc4C[C@@H](CCCCCCCCCS(=O)CCCC(F)(F)C(F)(F)F)[C@H]3[C@@H]1CC[C@@H]2O` (stereo partly specified) the entry was “inactive”.
`NC(=O)C(c1ccccc1)(c1ccccc1)[C@@H]1CCN(CCc2ccc3c(c2)CCO3)C1`: the Potency entry is “inactive”.
Same read-out and setting: with `Cc1ccc(-n2[nH]c(C)c(N=Nc3cccc(-c4cccc(C(=O)O)c4)c3O)c2=O)cc1C` the entry was “inactive”.
The same measure, in the same setting: next, `CN(C)CCC=C1c2ccccc2C=Cc2ccccc21`: “inactive”; `CN(C)c1cc(NC(=O)CNC(C)(C)C)c(O)c2c1C[C@@H]1C[C@H]3[C@H](N(C)C)C(=O)C(C(N)=O)=C(O)[C@@]3(O)C(=O)C1=C2O`: “inactive”.
Consider `C=C(CC)C(=O)c1ccc(OCC(=O)O)c(Cl)c1Cl`, for which the Potency entry was “inactive”.
Same read-out and setting: with `N=c1nc(N2CCCCC2)cc(N)n1O` the entry was “inactive”; with `Fc1ccc([C@@H]2CCNC[C@H]2COc2ccc3c(c2)OCO3)cc1`, “inactive”.
Same read-out and setting: next, `COc1ccc(OC)c(C(O)CNC(=O)CN)c1` (stereo unspecified): “inactive”; `CC(C)NCC(O)COc1ccc(CCOCC2CC2)cc1` (stereo unspecified): “inactive”.
Same read-out and setting: next, `Cc1ccsc1C(=CCCN1CCC[C@@H](C(=O)O)C1)c1sccc1C`: “inactive”.
Take `Cc1nc2n(c(=O)c1CCN1CCC(c3noc4cc(F)ccc34)CC1)CCC[C@H]2O`: the Potency entry was “inactive”.
The same measure, in the same setting: with `COc1cc(C(C)=O)ccc1OCCCN1CCC(c2noc3cc(F)ccc23)CC1` the entry was “inactive”; with `O=C(O)COCCN1CCN(C(c2ccccc2)c2ccc(Cl)cc2)CC1` (stereo unspecified), “inactive”; with `CN1CCC(=C2c3ccccc3C=Cc3ccccc32)CC1`, “inactive”.
In the case of `CN1C(=O)CC(C)(c2ccccc2)C1=O` (stereo unspecified), the Potency result was “inactive”.
Still for that read-out and setting: next, `N[C@@H](C(=O)N[C@@H]1C(=O)N2C(C(=O)O)=C(Cl)CS[C@H]12)c1ccccc1`: “inactive”.
The same measure, in the same setting: next, `CS(=O)(=O)CCNCc1ccc(-c2ccc3ncnc(Nc4ccc(OCc5cccc(F)c5)c(Cl)c4)c3c2)o1`: 137 nM (active); `CCCNC(=O)NS(=O)(=O)c1ccc(Cl)cc1`: “inactive”; `CNCCC(Oc1ccc(C(F)(F)F)cc1)c1ccccc1` (stereo unspecified): “inactive”.
On the same count and under the same terms, with `COc1ccccc1Oc1c(NS(=O)(=O)c2ccc(C(C)(C)C)cc2)nc(-c2ncccn2)nc1OCCO` the entry was “inactive”; with `C[C@@H](NCCCc1cccc(C(F)(F)F)c1)c1cccc2ccccc12`, “inactive”.
For the compound `O=C1NC(c2ccccc2)(c2ccccc2)C(=O)N1COP(=O)(O)O`, the Potency entry was “inactive”.
On the same count and under the same terms, with `CCCc1nc2c(C)cc(-c3nc4ccccc4n3C)cc2n1Cc1ccc(-c2ccccc2C(=O)O)cc1` the entry was “inactive”; with `CC1=NS(=O)(=O)c2cc(Cl)ccc2N1`, “inactive”.
In the case of `O=C1[C@H](CC[C@H](O)c2ccc(F)cc2)[C@@H](c2ccc(O)cc2)N1c1ccc(F)cc1`, the Potency entry is “inactive”.
On the same count and under the same terms, with `CCN(CC)CCNC(=O)c1cc(Cl)c(N)cc1OC` the entry was “inactive”.
